Most compounds without a hit are left out; they make up all but 0.43% or so of the library.
GAA glycogen mod: inhibitors or activators of human alpha-glucosidase glycogen cleavage; hit rate 0.38% among 300,000; recombinant GAA, glycogen substrate, Amplex Red glucose oxidase fluorescence; Potency, µM (top dose mostly 76.4 µM), for inactives: top-dose activity change, negative = inhibition, most hits filed as inhibitors; AID 2100; P10253;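 further: potency means the concentration at half of the fitted maximal effect; 0% = full enzyme reaction and -100% = no-enzyme basal signal; the screen sought inhibitors and activators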
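Recombinant human enzyme (4 nM); glycogen substrate; 37 C, 40 min, pH 5.0. Readout: coupled glucose oxidase/Amplex Red fluorescence.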
aGal spleen mod: alpha-galactosidase A (human) modulation; Potency, µM (titrated, usually from 80 µM), inactives show at the top dose activity change, negative = inhibition, most hits filed as inhibitors; human spleen homogenate, 4MU-alpha-Gal fluorescence, 40 min; AID 2107; hit rate 0.008% among 240,000;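 further: potency means the concentration at half of the fitted maximal effect; 0% = enzyme with vehicle and -100% = no enzyme basal signal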
Target sequence (P06280 32-429 limits assumed): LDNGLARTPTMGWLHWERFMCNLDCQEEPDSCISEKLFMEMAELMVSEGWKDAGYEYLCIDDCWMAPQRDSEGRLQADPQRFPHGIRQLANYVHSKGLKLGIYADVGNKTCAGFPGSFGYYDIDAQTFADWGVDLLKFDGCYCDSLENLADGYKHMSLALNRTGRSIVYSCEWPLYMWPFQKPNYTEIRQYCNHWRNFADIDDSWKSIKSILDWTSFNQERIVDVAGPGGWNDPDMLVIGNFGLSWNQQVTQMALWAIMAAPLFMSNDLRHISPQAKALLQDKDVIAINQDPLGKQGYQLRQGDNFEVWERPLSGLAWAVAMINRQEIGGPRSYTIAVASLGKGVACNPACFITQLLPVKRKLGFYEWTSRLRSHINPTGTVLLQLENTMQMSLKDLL
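Human spleen homogenate (1 ug) was the enzyme source, with 4-methylumbelliferyl-alpha-D-galactopyranoside (1 mM final) in pH 5.0 citrate buffer with 0.01% Tween-20. Compounds were titrated; after 40 min at 37C, NaOH/glycine stop, 4-MU fluorescence read; AC50 from Hill fits.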
aGlu spleen mod: inhibitors or activators of human alpha-glucosidase in spleen homogenate; P10253; human spleen homogenate, 4-MU-alpha-glucoside fluorescence; Potency, µM (titrated, usually from 79.9 µM), for inactives: at the highest dose activity change, negative = inhibition, usual class: inhibitors; hit rate 0.006% among 240,000;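 further: potency means the concentration at half of the fitted maximal effect; 0% = enzyme with vehicle and -100% = no enzyme basal signal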
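Human spleen homogenate (1 ug) incubated with compounds and 1 mM 4-methylumbelliferyl-alpha-D-glucopyranoside in pH 5.0 citrate/phosphate buffer, 37 C, 40 min. Stopped at pH 10; 4-MU fluorescence (Ex 365/Em 440 nm); AC50 by Hill fit.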
GLA inh pH 4.5: inhibitors of human alpha-galactosidase A at pH 4.5; purified enzyme, 4-MU-alpha-Gal fluorescence, pH 4.5; activity change, negative = inhibition, % at 105 µM; 230,000 tested, under 10 active; AID 1467;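 further: 0% = full activity with enzyme and -100% = basal without enzyme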
GAA inhib: alpha-glucosidase (human) inhibition; P10253; purified human GAA, 4-MU-alpha-glucoside fluorescence; Potency, µM (highest dose often 76.9 µM), for the others: top-dose activity change, negative = inhibition, most hits filed as inhibitors; hit rate 0.005% among 200,000;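 further: potency means the concentration at half of the fitted maximal effect; plate controls were uninhibited enzyme wells for no effect and no-enzyme background for full effect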
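AC50 values come from Hill fits of compound titrations (up to 77 uM) against 4 nM human enzyme. Substrate 4-methylumbelliferyl-alpha-D-pyranoside at 400 uM, pH 5.0 citrate buffer, 20 min room temperature; fluorescence Ex 365/Em 440 after alkaline stop.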
N370S GC mod: inhibits or activates N370S mutant glucocerebrosidase. P04062. N370S GC spleen homogenate, 4MU-glucoside fluorescence. Potency, µM (series often up to 59.4 µM), inactives show at the highest dose activity change, negative = inhibition, usual class: inhibitors. hit rate 0.092% among 330,000;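 further: potency means the concentration at half of the fitted maximal effect; 0% = full enzyme activity and -100% = no enzyme basal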
The depositor's hits bear a star; u = inconclusive; x = no result shown; [ ] = another dose, or the depositor's remark. The call rests on the fitted dose curve; in most records, active means well fitted curve in the direction sought with a large enough effect; inconclusive means small, poorly fitted or top-dose-only effect, or another doubt; inactive means no such curve, though single readings can be large; an effect the other way counts as inactive or inconclusive.

SMILES	GAA glycogen mod	aGal spleen mod	aGlu spleen mod	GLA inh pH 4.5	GAA inhib	N370S GC mod
COc1ccc(C(CNC(=O)Nc2ccccc2)N2CCN(C)CC2)cc1 (configuration not stated)	10%[76.3 µM]	x	x	x	x	4%
O=C(COC(=O)Cc1ccc(F)cc1)Nc1ccc2[nH]c(=O)[nH]c2c1	x	x	x	x	x	-4%
Cc1cccc2cc(-c3nc4c(C)cccn4c3NCc3ccco3)c(=O)[nH]c12	19%	-4%	-3%	-4	-5%	-7%
CCN(CC)S(=O)(=O)c1cccc(-c2nnc(C(=O)c3ccc(C(F)(F)F)cc3)o2)c1	1%	8%	-2%	0	2%	-2%
Cc1cc(=O)oc2c(CN(C)Cc3ccccc3)c(O)ccc12	-4%	u	u	u	u	u
CC1(C)CC(=O)c2c(oc3cc(O)c(O)cc23)C1	7.9µM*	6%	-6%	-1	-5%	-4%
CC(C)c1ccc(NC(=S)Nc2cccc3ccccc23)cc1	40µM*	x	x	x	x	-13%
Cc1cccc(C)c1Nc1c(-c2ccsc2)nc2cccc(C)n12	-19%[76.3 µM]	x	x	x	x	x
CCn1c(COc2ccc(C)cc2)nnc1SCC(=O)NCc1ccco1	3%	0%	4%	-3	-5%	-6%
COc1ccc(C(=O)c2cn[nH]c2-c2ccc(C)cc2O)cc1	-3%	x	x	x	x	-13%
C/C=C/c1cc(CN2CCN(c3ccccc3)CC2)c(O)c(OC)c1	u	3%	1%	-11	6%	-8%
COc1cccc(-c2nccc(NCc3cccs3)n2)c1	x	5%	9%	x	x	4µM*
COc1cccc(OC)c1NC(=O)C1CCCN1C(=O)NCc1ccccc1 (configuration not stated)	6%	6%	2%	-1	13%	10%
CC(C)Cn1c(=O)c2sccc2n2c(CCCC(=O)NCCc3ccccc3)nnc12	16%[76.3 µM]	x	x	x	x	x
CCOc1ccc(OC(=O)c2cccc(S(=O)(=O)N3CCN(C)CC3)c2)cc1	x	x	x	x	x	-30%
Cc1cc(=O)[nH]c(N/N=C/c2ccc(O)c(O)c2)n1	u	x	x	x	x	-24%
CCOC(=O)N1CCN(C(=O)CN2C(=O)COc3ccc(C)cc32)CC1	-1%	-6%	-6%	1	-22%	0%
CCN1c2ccccc2NC2C1C(C(C)=O)C(=O)N2c1ccc(Cl)cc1 (configuration not stated)	25µM*	0%	-21%	-7	-4%	-7%
COc1ccc(-n2c(=O)c3c4c(sc3n(Cc3ccc(F)cc3)c2=O)CN(C(C)=O)CC4)c(OC)c1	56µM*	x	x	x	x	x
CC(=O)/C(=N/Nc1cccc(Cl)c1)N1CCOCC1	14µM*	3%	2%	-26	-2%	1%
COc1ccc(-c2ccc(SC)nn2)cc1	9%	3%	x	-6	-6%	2%
COc1ccccc1N(O)C1CC(=O)N(c2ccc(Br)cc2)C1=O (configuration not stated)	8.9µM*	2%	0%	-1	-1%	5%
O=C(CN1C(=O)NC2(CCCCCCC2)C1=O)NCc1cccs1	17%	-14%	-7%	1	1%	-1%
Oc1cccc(/C=N/Nc2cc(N3CCCC3)nc(N3CCCC3)n2)c1	-3%	-5%	-7%	-1	1%	-18%
COc1cccc(-c2nc(NCCc3c[nH]c4ccc(OC)cc34)c3ccccc3n2)c1	x	8%	2%	-2	x	14µM*
SMILES	GAA glycogen mod	aGal spleen mod	aGlu spleen mod	GLA inh pH 4.5	GAA inhib	N370S GC mod
Cc1ccc(C)n1-c1ccc(-c2nnc3n2CCCCC3)s1	35µM*	4%	-3%	1	2%	0%
COc1ccc(C(=O)NNC(=S)NC(=O)c2cccnc2)cc1	40µM*	1%	-3%	-2	4%	-12%
CCC(=Nc1ccccc1O)C1=C(O)CC(c2ccccc2)CC1=O (configuration not stated)	13µM*	-3%	-4%	1	x	-21%
Cc1cc(Nc2c(C)n(C)n(-c3ccccc3)c2=O)n2c(nc3ccccc32)c1C#N	14µM*	1%	-1%	-13	-9%	-12%
Cc1nc(Nc2ccc(S(N)(=O)=O)cc2)sc1-c1ccccc1	6%	x	x	x	x	1%
Nc1nonc1N/N=C/c1c(O)ccc2ccccc12	9.9µM*	6%	-2%	-8	u	-4%
CCOc1ccccc1NC(=O)CC1SC(=N)N(c2ccccc2)C1=O (configuration not stated)	24%	-2%	-2%	-3	5%	6%
O=C1NNC(c2ccccc2)=N/C1=C\c1ccccc1Cl	1%	-13%	-3%	5	x	10%
Cc1ccc(CNc2ncc(-c3ccc4c(c3)OCO4)n2C)cc1	20µM*	-5%	-4%	-9	-3%	1%
CC1CN(C(=O)N[C@@H](Cc2ccccc2)C(=O)O)CC(C)O1 (some centres not stated)	8%	-4%	-5%	1	-3%	5%
COc1cc(/C=N/Nc2ccccc2C(F)(F)F)ccc1O	35µM*	-14%	u	0	-5%	-6%
N/N=c1\sc2ccccc2n1-c1ccccc1	20µM*	-11%	-7%	-19	-3%	5%
CCOc1ccc(N2Nc3n[nH]c(N)c3N2)cc1	22µM*	-2%	-14%	-4	-8%	-11%
NC(N)=NCCC[C@H](NC(=O)CC1(CC(=O)N2CCN(C3c4ccccc4NC(=O)c4ccccc43)CC2)CCCC1)C(=O)NCCn1c(=O)n(-c2ccccc2)n(-c2ccccc2)c1=O (some centres not stated)	x	-3%	-3%	-13	x	18µM*
O=c1[nH]c2cc([N+](=O)[O-])c([N+](=O)[O-])cc2[nH]c1=O	-6%	11%	-6%	-9	-11%	8.9µM*
CCCCn1c(CN2CCN(c3cccc(Cl)c3)CC2)nc2c1c(=O)n(C)c(=O)n2C	-1%	35µM*	-17%	-20	u	-8%
Cc1ccc(C(C(=O)NC(C)(C)C)N(C(=O)CCC(=O)Nc2ccccn2)c2ccccc2F)cc1 (configuration not stated)	3%[76.3 µM]	x	x	x	x	-23%
C/C(=N\Nc1ccc(C(=O)O)cc1)c1ccc2c(c1)Nc1ccccc1S2	11µM*	-10%	3%	-10	x	-8%
CCOC(=O)N1CCN(C(=O)CCc2ccc(S(=O)(=O)NC(C)C)cc2)CC1	-3%[76.3 µM]	x	x	x	x	0%

Screening data: PubChem, National Center for Advancing Translational Sciences (NCATS)
